According to PubChem BioAssay (NCATS):
Records with an inconclusive call do not appear. Calls of active or inactive are those of the source. Calls come from the whole dose curve; as a rule, active = well fitted cell-killing curve with a large enough effect; inconclusive = small, poorly fitted or top-dose-only effect, or effect the other way; inactive = flat fitted curve, though single readings scatter.

What follows are compounds tested on Tov-21-G (assay: Primary qHTS to identify gynecologic anti-cancer compounds using libraries of approved drugs and bioactive compounds (AID 1345084; note: nearly all actives have a fitted effect of over 55% in size)). Details: Gynecologic cancer cell panel viability, ATPlite luminescence, 48 h; series mostly up to 57.5 µM; activity change, negative = cytotoxicity: at the top concentration.
Procedure, shortened: (§1)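 48 h compound exposure at 37 C, 5% CO2; five-point qHTS. ATPlite luminescence readout of cell ATP.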
% is set by controls: 0 for no effect and ±100 for the full control effect.

Q: Which “activity change, negative = cytotoxicity” value does the source give for `CCOc1ccccc1OCC1CNCCO1` (configuration not stated) here?
A: -4.5% (inactive)

Q: With `NCC[C@H](O)C(=O)N[C@@H]1C[C@H](N)[C@@H](O[C@H]2O[C@H](CN)[C@@H](O)[C@H](O)[C@@H]2O)[C@H](O)[C@@H]1O[C@H]1O[C@H](CO)[C@@H](O)[C@H](N)[C@@H]1O` as the compound, how does the activity change, negative = cytotoxicity read?
A: 7.33% [at 0.462 µM] (inactive)

Q: With `O=C(c1cc(O)c(O)c(O)c1)c1ccc(O)c(O)c1O` as the compound, how does the “activity change, negative = cytotoxicity” value read?
A: 8.56% (inactive)

Q: How did the “activity change, negative = cytotoxicity” value turn out when `CC(C)(Oc1ccc(Cl)cc1)C(=O)OCCCOC(=O)C(C)(C)Oc1ccc(Cl)cc1` was run?
A: 3.34% (inactive)

Q: How did the “activity change, negative = cytotoxicity” value turn out when `COc1cc(OC)nc(O[C@H](C(=O)O)C(OC)(c2ccccc2)c2ccccc2)n1` was run?
A: 3.31% (inactive)

Q: `CCC(=O)O[C@]1(C(=O)COC)[C@@H](C)C[C@H]2[C@@H]3CCC4=CC(=O)C=C[C@]4(C)C3(F)[C@@H](O)C[C@@]21C` (some centres not stated) was tested. Which “activity change, negative = cytotoxicity” value did it give?
A: -2.27% (inactive)

Q: Which “activity change, negative = cytotoxicity” value does the source give for `Cc1ccc(C(=O)C(=O)O)cc1C` here?
A: 0.633% (inactive)

Q: How did the “activity change, negative = cytotoxicity” value turn out when `C/C(=C1\CCOC(=O)S1)N(C=O)Cc1cnc(C)nc1N` was run?
A: -16.8% (inactive)

Q: For `O=C(C1CCCCC1)N1CC(=O)N2CCCc3ccccc3C2C1` (configuration not stated), which “activity change, negative = cytotoxicity” value is on record?
A: -4.36% (inactive)

Q: With `O=C(O)c1ccc(OCCN2CCCCC2)cc1` as the compound, how does the “activity change, negative = cytotoxicity” value read?
A: 4.19% (inactive)

Q: `C/C(=C(/OCCOc1ccc(Cl)cc1)c1ccc(Cl)cc1Cl)n1ccnc1` was tested. Which “activity change, negative = cytotoxicity” value did it give?
A: -3.19% (inactive)

Q: `CC(=O)[C@H]1CC[C@H]2[C@@H]3C=CC4=CC(=O)CC[C@@]4(C)[C@@H]3CC[C@]12C` was tested. Which “activity change, negative = cytotoxicity” value did it give?
A: -1.75% (inactive)

Q: How did the “activity change, negative = cytotoxicity” value turn out when `Oc1ccccc1-c1nnco1` was run?
A: -0.781% (inactive)

Q: `C#Cc1ccc(-c2ccccc2F)cc1` was tested. Which “activity change, negative = cytotoxicity” value did it give?
A: 8.12% (inactive)

Q: Which “activity change, negative = cytotoxicity” value does the source give for `CC(Oc1c(Cl)cccc1Cl)C1=NCCN1` (configuration not stated) here?
A: -5.08% (inactive)

Q: Which “activity change, negative = cytotoxicity” value does the source give for `CCCCOC(=O)CCCCCCCCC(=O)OCCCC` here?
A: 2.08% (inactive)

Q: For `CC(C)C[C@@H]1[C@H](c2ccccc2)OC(=O)N1CCCN1CCCCCC1`, which “activity change, negative = cytotoxicity” value is on record?
A: -1.15% (inactive)

Q: `COC(=O)CCCCC(CCSS/C(CCO)=C(\C)N(C=O)Cc1cnc(C)nc1N)SC(C)=O` (configuration not stated) was tested. Which “activity change, negative = cytotoxicity” value did it give?
A: -3.23% (inactive)

Q: For `CNC[C@H](O)[C@@H](O)[C@H](O)[C@H](O)CO`, which “activity change, negative = cytotoxicity” value is on record?
A: 2.13% (inactive)

Q: `COc1ccc2c(c1)c(CC(=O)OC/C=C(\C)CC/C=C(\C)CCC=C(C)C)c(C)n2C(=O)c1ccc(Cl)cc1` was tested. Which “activity change, negative = cytotoxicity” value did it give?
A: -0.253% (inactive)

Q: Which “activity change, negative = cytotoxicity” value does the source give for `CCCCCCCC(=O)[O-].CCCCCCCC(=O)[O-].[Zn+2]` here?
A: 11.3% (inactive)

Q: `CC(=O)N(c1onc(C)c1C)S(=O)(=O)c1ccc(N)cc1` was tested. Which “activity change, negative = cytotoxicity” value did it give?
A: -0.596% (inactive)

Each compound was assayed on Tov112D in the same assay as above. Details: Gynecologic cancer cell panel viability, ATPlite luminescence, 48 h; series mostly up to 57.5 µM; activity change, negative = cytotoxicity: at the top concentration.
Procedure, shortened: as §1

Q: For `CC(=O)N1CCN(c2ccc(O)cc2)CC1`, which “activity change, negative = cytotoxicity” value is on record?
A: 24.6% (inactive)

Q: For `[O-][n+]1cccc(/C(Cl)=N/OC[C@@H](O)CN2CCCCC2)c1`, which “activity change, negative = cytotoxicity” value is on record?
A: 11.1% (inactive)

Q: Which “activity change, negative = cytotoxicity” value does the source give for `CC(C)C(=O)OCc1cccc(OC(=O)[C@@H]2N3C(=O)[C@@H](NC(=O)Cc4ccccc4)[C@H]3SC2(C)C)c1` here?
A: 4.9% (inactive)

Q: How did the “activity change, negative = cytotoxicity” value turn out when `CC(C)NC(=O)c1ccc(C=O)cc1` was run?
A: 8.85% (inactive)

Q: `COc1cc2nc(Cl)nc(N)c2cc1OC` was tested. Which “activity change, negative = cytotoxicity” value did it give?
A: 11.1% (inactive)

Q: With `COc1cc(/C=C/C(N)=O)cc(OC)c1OC` as the compound, how does the “activity change, negative = cytotoxicity” value read?
A: 10.6% (inactive)

Q: Which “activity change, negative = cytotoxicity” value does the source give for `Cc1onc(-c2ccccc2)c1C(=O)Cl` here?
A: 5.93% (inactive)

Q: How did the “activity change, negative = cytotoxicity” value turn out when `O=c1[nH]c2ccccc2c(=O)n1CCCl` was run?
A: -0.291% (inactive)

Q: With `CSCC[C@H](NC(=O)[C@H](Cc1c[nH]c2ccccc12)NC(=O)CCNC(=O)OC(C)(C)C)C(=O)N[C@@H](CC(=O)O)C(=O)N[C@@H](Cc1ccccc1)C(N)=O` as the compound, how does the “activity change, negative = cytotoxicity” value read?
A: 6.61% (inactive)

Q: For `CCN1CCN(c2cc(-c3ccc(F)cc3)c3c(n2)CCCCCC3)CC1`, which “activity change, negative = cytotoxicity” value is on record?
A: -3.99% [at 25.3 µM] (inactive)

Q: Which “activity change, negative = cytotoxicity” value does the source give for `N#CC1(c2ccc(F)cc2)CCC(=O)CC1` here?
A: -7.89% (inactive)

Q: `Cc1ccc(CCn2c3c(c4cc(Cl)ccc42)CN(C)CC3)cn1` was tested. Which “activity change, negative = cytotoxicity” value did it give?
A: -16.9% (inactive)

Q: With `CN1Cc2cc(C(=O)N3CCC(C4CCNCC4)CC3)ccc2N[C@@H](CC(=O)O)C1=O` as the compound, how does the “activity change, negative = cytotoxicity” value read?
A: 5.52% (inactive)

Q: For `CCCC(=O)O[C@]1(C(=O)CC)CC[C@H]2[C@@H]3CCC4=CC(=O)CC[C@]4(C)[C@H]3[C@@H](O)C[C@@]21C`, which “activity change, negative = cytotoxicity” value is on record?
A: -1.22% (inactive)

Q: `COc1ccccc1N1CCN(CCN2C(=O)CC3(CCCC3)CC2=O)CC1` was tested. Which “activity change, negative = cytotoxicity” value did it give?
A: 7% (inactive)

Q: For `CNC(=O)c1c(I)c(NC(C)=O)c(I)c(C(=O)O)c1I`, which “activity change, negative = cytotoxicity” value is on record?
A: 10.7% (inactive)

Q: With `O=C1c2ccccc2CCc2ccccc21` as the compound, how does the “activity change, negative = cytotoxicity” value read?
A: 6.1% (inactive)

Q: With `Cc1nc2n(c(=O)c1CCN1CCC(C(=O)c3ccc(F)cc3)CC1)CCS2` as the compound, how does the “activity change, negative = cytotoxicity” value read?
A: -1.33% (inactive)

Q: Which “activity change, negative = cytotoxicity” value does the source give for `CCOc1ccccc1OCC1CNCCO1` (configuration not stated) here?
A: 9.1% (inactive)

Q: How did the activity change, negative = cytotoxicity turn out when `NCC[C@H](O)C(=O)N[C@@H]1C[C@H](N)[C@@H](O[C@H]2O[C@H](CN)[C@@H](O)[C@H](O)[C@@H]2O)[C@H](O)[C@@H]1O[C@H]1O[C@H](CO)[C@@H](O)[C@H](N)[C@@H]1O` was run?
A: 1.97% [at 0.462 µM] (inactive)

Q: `O=C(c1cc(O)c(O)c(O)c1)c1ccc(O)c(O)c1O` was tested. Which “activity change, negative = cytotoxicity” value did it give?
A: -9.16% (inactive)

Q: `CC(C)(Oc1ccc(Cl)cc1)C(=O)OCCCOC(=O)C(C)(C)Oc1ccc(Cl)cc1` was tested. Which “activity change, negative = cytotoxicity” value did it give?
A: -3.71% (inactive)

Q: `COc1cc(OC)nc(O[C@H](C(=O)O)C(OC)(c2ccccc2)c2ccccc2)n1` was tested. Which “activity change, negative = cytotoxicity” value did it give?
A: 7.92% (inactive)

Q: For `CCC(=O)O[C@]1(C(=O)COC)[C@@H](C)C[C@H]2[C@@H]3CCC4=CC(=O)C=C[C@]4(C)C3(F)[C@@H](O)C[C@@]21C` (some centres not stated), which “activity change, negative = cytotoxicity” value is on record?
A: -2.17% (inactive)

Q: How did the “activity change, negative = cytotoxicity” value turn out when `Cc1ccc(C(=O)C(=O)O)cc1C` was run?
A: 1.45% (inactive)

Q: With `C/C(=C1\CCOC(=O)S1)N(C=O)Cc1cnc(C)nc1N` as the compound, how does the “activity change, negative = cytotoxicity” value read?
A: -11.4% (inactive)

Q: `O=C(C1CCCCC1)N1CC(=O)N2CCCc3ccccc3C2C1` (configuration not stated) was tested. Which “activity change, negative = cytotoxicity” value did it give?
A: 9.6% (inactive)

Q: Which “activity change, negative = cytotoxicity” value does the source give for `O=C(O)c1ccc(OCCN2CCCCC2)cc1` here?
A: 5.51% (inactive)

Q: For `C/C(=C(/OCCOc1ccc(Cl)cc1)c1ccc(Cl)cc1Cl)n1ccnc1`, which “activity change, negative = cytotoxicity” value is on record?
A: -0.992% (inactive)

Q: With `CC(=O)[C@H]1CC[C@H]2[C@@H]3C=CC4=CC(=O)CC[C@@]4(C)[C@@H]3CC[C@]12C` as the compound, how does the Potency read?
A: inactive

Q: Which “activity change, negative = cytotoxicity” value does the source give for `Oc1ccccc1-c1nnco1` here?
A: 6.65% (inactive)

Q: Which “activity change, negative = cytotoxicity” value does the source give for `C#Cc1ccc(-c2ccccc2F)cc1` here?
A: 5.05% (inactive)

Q: For `CC(Oc1c(Cl)cccc1Cl)C1=NCCN1` (configuration not stated), which “activity change, negative = cytotoxicity” value is on record?
A: -2.62% (inactive)

Q: Which “activity change, negative = cytotoxicity” value does the source give for `CCCCOC(=O)CCCCCCCCC(=O)OCCCC` here?
A: -1.04% (inactive)

Q: How did the “activity change, negative = cytotoxicity” value turn out when `CC(C)C[C@@H]1[C@H](c2ccccc2)OC(=O)N1CCCN1CCCCCC1` was run?
A: -2.46% (inactive)

Q: `COC(=O)CCCCC(CCSS/C(CCO)=C(\C)N(C=O)Cc1cnc(C)nc1N)SC(C)=O` (configuration not stated) was tested. Which “activity change, negative = cytotoxicity” value did it give?
A: 3.06% (inactive)

Q: `CNC[C@H](O)[C@@H](O)[C@H](O)[C@H](O)CO` was tested. Which “activity change, negative = cytotoxicity” value did it give?
A: 11.7% (inactive)

Q: With `COc1ccc2c(c1)c(CC(=O)OC/C=C(\C)CC/C=C(\C)CCC=C(C)C)c(C)n2C(=O)c1ccc(Cl)cc1` as the compound, how does the “activity change, negative = cytotoxicity” value read?
A: -1.65% (inactive)

Q: `CCCCCCCC(=O)[O-].CCCCCCCC(=O)[O-].[Zn+2]` was tested. Which “activity change, negative = cytotoxicity” value did it give?
A: 2.17% (inactive)

Q: `CC(=O)N(c1onc(C)c1C)S(=O)(=O)c1ccc(N)cc1` was tested. Which “activity change, negative = cytotoxicity” value did it give?
A: 9.06% (inactive)
